In PubChem BioAssay (NCI) one finds growth data, which are given here for 36 compounds.

Values joined by “and” are separate entries in the source; they are usually repeats but may differ in a detail not shown here. Equal values may be shown once. This is part of a sample that, as a whole, favours compounds with a hit. Of some 83,000 tested, about 20% had one in any assay.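 Assay: single dose, 48 h. Readout: percent growth (0 = no net growth; negative = cell death). Active: <10.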 Values without a mark were called inactive. Active and inactive are the calls of the source.

The subject of the first test is MOLT-4 leukemia. In words: NCI-60 one-dose screen, 48 h (100 = growth as untreated, 0 = no growth, -100 = all killed). Particulars: 10 µM. Here is the method:
Growth inhibition of the MOLT-4 human tumor cell line is measured as a screen for anti-cancer activity. Cells are grown in 96 well plates and exposed to the test compound for 48 hours. Compounds are tested at a single concentration, which is 10^-5 M for most compounds. The reported endpoint is percent growth (GI% or GIPRCNT), where numbers from 0 - 100% represent growth inhibition, and numbers from -100% - 0 represent cell death. For example, a value of 40 represents 60% growth inhibition. A value of 0 means no net growth occurred over the course of the experiment. A value of -40 indicates 40% of cells at the beginning of the experiment died by the end of the experiment. A value of -100 means all cells are dead at the end of the experiment.
NCI-60 Human Tumor Cell Lines Screen was performed using the standard one-dose NCI protocol, which is described in more detail at https://dtp.cancer.gov/discovery_development/nci-60/default.htm.
Compounds with GIPRCNT values below 10 were considered active. Activity score was based on GIPRCNT using the following formula: […]
Score is 0 for GIPRCNT values of 100 or above, 50 for GIPRCNT values of 0, and 100 for GIPRCNT values of -100.
Take `O=C(O)c1c(Cl)c(Cl)c(Cl)c(Cl)c1-c1c2cc(I)c(=O)c(I)c-2oc2c(I)c(O)c(I)cc12`: the growth was 110% and 106% and 91.4%.

`O=C(Nc1cccc(Br)c1)Oc1cccc2cccnc12`: the growth was 115%.

Consider `CN(C)C(=O)c1ccc(SC(=S)NCc2ccccc2)cc1`, for which the growth is 111%.

On to `O=C(Nc1c(Cl)cccc1Cl)Oc1cccc2cccnc12`, for which the growth was 16.6%.

The same test, now with this note: 10 µM unless noted.
As to `CCOC(=O)/C(=C\c1ccc(-c2ccccc2)cc1)C(C)=O`, the growth is 107%.

`Oc1c(Cl)cc(Cl)c2cccnc12`: the growth was 37.1% and 35.7%.

For `CC(C)(C)c1ccc(O)c(C2CCCCC2)c1`, the growth is -31.9% (active).

Turning to `Nc1ncnc2c1ncn2C1OC(CO)C(O)C1O` (stereo not given), the growth was 102% and 111% and 109%.

Regarding `CN(C)c1ccc(/C=N/N=C(\C#N)[S][Sn]([Cl])([c]2ccccc2)[c]2ccccc2)cc1`, the growth is 6.2% (active).

On to `Cc1ccc(NS(=O)(=O)c2ccc(C)cc2)cc1`, for which the growth is 94% and 98.5%.

Take `N#CSCc1c(Cl)cccc1Cl`: the growth was 90.9%.

For `O=C(CC1(O)C(=O)Nc2c(Cl)ccc(Cl)c21)c1ccc(Cl)cc1Cl` (stereo not given), the growth is 106%.

Consider `NC(=S)N/N=C\c1nccc2c(C(F)(F)C(F)(F)C(F)(F)F)cccc12`, for which the growth was -30.9% (active).

On to `Cc1cc(N)c2ccccc2[n+]1CCCCCCCCCC[n+]1c(C)cc(N)c2ccccc21`, for which the growth was -43.9% (active) and 1.26% (active).

As to `CCCCCCCCCCCCCCCC[N+](C)(CCO)Cc1cnc[nH]1` (stereo not given), the growth was -77.2% (active).

Regarding `COc1cc(NS(C)(=O)=O)ccc1Nc1c2ccccc2nc2ccccc12`, the growth is 1.03% [2.5 µM] (active).

Take `C[n+]1c(/C=C/c2ccc([N+](=O)[O-])cc2)ccc2ccccc21`: the growth was 90.7%.

Consider `C/C=C1\SC(=S)NC1=O`, for which the growth is 103%.

On to `CC(C)(C)CC(C)(C)c1ccc(OCCSC(=N)N)cc1`, for which the growth is 9.3% (active).

For `CCCCCCCCCCCCCCCCN(CC)CC`, the growth was -71.2% (active).

Regarding `CCCCCCC(C)c1ccccc1O` (stereo not given) (tested in a mixture with another compound), the growth was 102%.

Turning to `OC(CNc1ccnc2cc(Cl)ccc12)CNc1ccnc2cc(Cl)ccc12`, the growth was 12%.

As to `O=[N+]([O-])c1ccc(N=Nc2ccc(O)cc2O)cc1`, the growth is 36.7%.

Consider `CCCCCCCCCCCCCCCCCCOP(=O)([O-])OC1CC[N+](C)(C)CC1`, for which the growth is -44.9% (active) and -49.8% (active).

Turning to `Oc1c(Br)cc(Cl)cc1C(c1cc(Cl)cc(Br)c1O)C(Cl)(Cl)Cl`, the growth is 14.6%.

On to `CCC(CC)COC(=O)c1ccc(O)c(O)c1`, for which the growth was 30.3%.

For the compound `C1=C(c2ccccc2)C(c2ccc(OCCN3CCCCC3)cc2)Oc2ccccc21` (stereo not given), the growth was 47.1%.

`O[C@H]1[C@H]2c3cc4c(cc3CN3CCC(=C[C@@H]1O)[C@H]23)OCO4`: the growth was 8% (active).

For `CCC(CCCN(CC)CCc1ccccc1)OC(=O)c1cc(OC)c(OC)c(OC)c1` (stereo not given), the growth is 87.1%.

Take `CNc1ccc2c(c1)c1ccccc1n2C`: the growth was 88.1%.

For the compound `COC(=O)c1nc(=S)[nH]c(C(=O)OC)c1C(=O)c1ccccn1`, the growth is 2.29% (active).

Consider `C=CCOc1ccc(N=NC(C#N)C#N)cc1`, for which the growth was 19.5%.

Turning to `COc1ccccc1OC(=O)Oc1ccccc1OC`, the growth was 93.9% and 92%.

Turning to `CCC1OC(OC)C=CC1=O` (stereo not given), the growth was 103%.

`Cc1c2ccccc2c(C)c2c1ccc1ccccc12`: the growth is 71.1%.

Turning to `Cn1c2c(c3ccccc31)CCN1C[C@@H]3CCCC[C@H]3C[C@@H]21`, the growth was 31.3%.

The same test, now with this note: 100 µM.
Consider `O=C(O)c1c(Cl)c(Cl)c(Cl)c(Cl)c1-c1c2cc(I)c(=O)c(I)c-2oc2c(I)c(O)c(I)cc12`, for which the growth is -50.2% (active).

As for `O=C(Nc1cccc(Br)c1)Oc1cccc2cccnc12`, the growth is -0.787% (active).

`CN(C)C(=O)c1ccc(SC(=S)NCc2ccccc2)cc1`: the growth was 3.1% (active).

Consider `O=C(Nc1c(Cl)cccc1Cl)Oc1cccc2cccnc12`, for which the growth is 8.36% (active).
